Inconclusive results are not listed. Active and inactive are the calls of the source.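 The calls were made as follows, unless noted: active = binding below the plate cutoff, the plate median minus 3 SD, with a reading above zero; inconclusive = below the plate cutoff but reading exactly zero; inactive = the rest.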
Assays:
[1] = rapamycin-like changes in RPL19A-GFP expression – cell-based, S. cerevisiae, multiplex flow cytometry, primary screen (AID 1862; in the data active = percent of DMSO control GFP below about 86%;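 also: lower values mimic rapamycin by blocking the RPL19A rise seen in DMSO cells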); conditions: S. cerevisiae RPL19A-GFP strain, flow cytometry fluorescence, 3 h; at 10 µM; stronger effect = lower value
[2] = TOR pathway GLN3 branch reporter MEP2-GFP changes – S. cerevisiae, multiplex flow cytometry, primary screen (AID 1867;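 active = GFP response, as percent of the DMSO control, above the screen-wide mean plus 3 SD, about 139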;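 also: median GFP channel fluorescence of barcode-gated MEP2-GFP cells measured by flow cytometry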); conditions: S. cerevisiae MEP2-GFP strain, 3 h, at 10 µM, stronger effect = higher value, 100% means same as DMSO wells
[3] = TOR pathway RTG branch CIT2 reporter changes – S. cerevisiae, GFP fusion, multiplex flow cytometry, primary screen (AID 1870;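 active = percent response above a set limit, the screen-wide mean plus 3 SD, cut at about 130% in these data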;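 also: barcoded CIT2-GFP strain pooled with four other GFP strains with rapamycin as positive control; median GFP fluorescence per well over plate mean of DMSO wells so 100% = DMSO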); conditions: S. cerevisiae CIT2-GFP expression, 3 h, at 10 µM, stronger effect = higher value
[4] = TOR pathway LAP4-GFP level changes – S. cerevisiae, multiplex flow cytometry, primary screen (AID 1873;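 active = GFP signal, as percent of the solvent control, above the screen mean plus 3 SD, about 149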); conditions: S. cerevisiae LAP4-GFP expression, 3 h, at 10 µM, stronger effect = higher value
[5] = reduced mouse 2C T cell binding to pMHC/ICAM-1 vesicles – MLPCN validation set, flow cytometry, LFA-1/ICAM-1 modulator project, pilot screen (AID 2523;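 active = response below a set limit, under 55% cells CD8-positive and vesicle-bound, and CD8 cells' 90th-percentile brightness under 279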;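 as to vesicle binding response: mean PE anti-B7-1 fluorescence of CD8+ cells relative to row control; 100% = QL9-loaded vesicles with DMSO vehicle in the same plate row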); conditions: 2C mouse CD8+ T cells, at 7 µM, stronger effect = lower value; double positive events: measured here: CD8+/vesicle+ event percentage
[6] = biological target: Integrin beta-1 (Homo sapiens) + Integrin alpha-4 (Homo sapiens) (UniProt P13612+P05556); assay: alpha4beta1 integrin LIBS antibody binding reduction – U937 cells, HUTS-21 mAb, flow cytometry, validation set, VLA-4 allosteric modulator project, pilot screen (AID 2674;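 active = inhibition above 50%, about 3 SD of the validation set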;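 also: antibody binding induced by the VLA-4 ligand LDV present at three times its Kd; 0% = LDV ligand with antibody and no compound and 100% = antibody without LDV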); conditions: HUTS-21 LIBS mAb binding, at 6.7 µM, stronger effect = higher value, binding induced by LDV ligand
Sequence of Integrin beta-1 (Homo sapiens) + Integrin alpha-4 (Homo sapiens) (P05556 whole entry, looked up): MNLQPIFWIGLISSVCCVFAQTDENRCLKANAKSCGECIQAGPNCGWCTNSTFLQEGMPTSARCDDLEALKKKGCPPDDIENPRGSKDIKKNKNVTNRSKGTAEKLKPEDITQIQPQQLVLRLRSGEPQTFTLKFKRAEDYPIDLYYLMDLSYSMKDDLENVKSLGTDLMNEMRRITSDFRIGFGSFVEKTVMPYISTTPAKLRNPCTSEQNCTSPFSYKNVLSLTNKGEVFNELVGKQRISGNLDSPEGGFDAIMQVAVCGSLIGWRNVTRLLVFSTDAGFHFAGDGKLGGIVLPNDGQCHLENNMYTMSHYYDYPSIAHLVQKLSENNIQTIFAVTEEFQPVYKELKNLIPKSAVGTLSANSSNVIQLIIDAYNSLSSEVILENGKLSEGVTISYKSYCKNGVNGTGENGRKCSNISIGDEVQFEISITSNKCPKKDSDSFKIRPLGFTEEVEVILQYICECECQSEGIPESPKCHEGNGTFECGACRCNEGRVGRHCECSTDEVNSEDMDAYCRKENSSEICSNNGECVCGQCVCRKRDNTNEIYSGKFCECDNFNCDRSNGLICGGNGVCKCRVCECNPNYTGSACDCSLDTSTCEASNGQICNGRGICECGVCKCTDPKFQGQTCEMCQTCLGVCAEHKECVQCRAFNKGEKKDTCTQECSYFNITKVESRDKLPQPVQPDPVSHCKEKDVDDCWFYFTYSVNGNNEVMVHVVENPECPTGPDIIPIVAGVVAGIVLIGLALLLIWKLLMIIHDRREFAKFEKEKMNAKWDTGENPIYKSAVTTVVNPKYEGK
Sequence of Integrin beta-1 (Homo sapiens) + Integrin alpha-4 (Homo sapiens) (P13612 whole entry, looked up): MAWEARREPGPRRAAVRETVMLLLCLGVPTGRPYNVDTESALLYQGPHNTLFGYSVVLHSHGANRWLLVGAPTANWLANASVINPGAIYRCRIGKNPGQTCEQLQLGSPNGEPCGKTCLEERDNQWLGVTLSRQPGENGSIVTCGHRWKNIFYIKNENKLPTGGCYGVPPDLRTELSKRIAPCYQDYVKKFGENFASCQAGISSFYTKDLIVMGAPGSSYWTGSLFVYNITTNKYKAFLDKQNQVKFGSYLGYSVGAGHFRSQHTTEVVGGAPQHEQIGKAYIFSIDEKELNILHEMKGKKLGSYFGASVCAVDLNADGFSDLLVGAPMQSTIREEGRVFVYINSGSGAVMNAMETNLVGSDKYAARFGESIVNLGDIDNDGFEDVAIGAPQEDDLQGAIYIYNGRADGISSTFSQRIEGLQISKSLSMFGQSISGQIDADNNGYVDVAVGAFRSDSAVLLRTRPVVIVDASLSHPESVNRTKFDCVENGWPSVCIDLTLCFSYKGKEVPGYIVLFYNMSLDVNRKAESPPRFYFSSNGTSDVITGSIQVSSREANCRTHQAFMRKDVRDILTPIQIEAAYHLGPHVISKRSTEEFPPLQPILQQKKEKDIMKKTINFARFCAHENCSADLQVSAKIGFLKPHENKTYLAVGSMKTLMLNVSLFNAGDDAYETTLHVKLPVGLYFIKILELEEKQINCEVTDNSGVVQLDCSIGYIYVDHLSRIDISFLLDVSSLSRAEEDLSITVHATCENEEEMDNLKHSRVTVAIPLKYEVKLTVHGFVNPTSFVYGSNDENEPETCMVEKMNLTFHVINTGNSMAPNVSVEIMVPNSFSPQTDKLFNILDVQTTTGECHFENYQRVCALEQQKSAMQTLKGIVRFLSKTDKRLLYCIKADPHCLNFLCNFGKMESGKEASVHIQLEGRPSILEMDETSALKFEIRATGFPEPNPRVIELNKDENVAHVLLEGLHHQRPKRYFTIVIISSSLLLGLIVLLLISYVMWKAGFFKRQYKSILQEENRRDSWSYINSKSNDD

[7] = calorie-restriction mimetic ROS inhibitors, yeast – validation compound set, pilot screen (AID 2706;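 active = superoxide response below 65% of plate, a cut near 3 SD across the whole screen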;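 also: yeast exposed to compound for one week at 30 degrees C before staining; 100% = mean of all compound wells on the same plate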); conditions: S. cerevisiae aging, superoxide DHE fluorescence; at 10 µM, stronger effect = lower value
[8] = biological target: Beta-adrenergic receptor kinase 1 (Homo sapiens) (UniProt P25098); assay: GRK2 binders displacing RNA aptamer, biochemical, validation, human GRK2, bead flow cytometry (AID 488806;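 active = aptamer binding inhibition above 30%, about 3 SD of noise from non-fluorescent compounds; inactive = inhibition at or below 30%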); conditions: bead-bound GRK2, FAM-aptamer displacement, at 10 µM, stronger effect = higher value
Sequence of Beta-adrenergic receptor kinase 1 (Homo sapiens) (P25098 whole entry, looked up): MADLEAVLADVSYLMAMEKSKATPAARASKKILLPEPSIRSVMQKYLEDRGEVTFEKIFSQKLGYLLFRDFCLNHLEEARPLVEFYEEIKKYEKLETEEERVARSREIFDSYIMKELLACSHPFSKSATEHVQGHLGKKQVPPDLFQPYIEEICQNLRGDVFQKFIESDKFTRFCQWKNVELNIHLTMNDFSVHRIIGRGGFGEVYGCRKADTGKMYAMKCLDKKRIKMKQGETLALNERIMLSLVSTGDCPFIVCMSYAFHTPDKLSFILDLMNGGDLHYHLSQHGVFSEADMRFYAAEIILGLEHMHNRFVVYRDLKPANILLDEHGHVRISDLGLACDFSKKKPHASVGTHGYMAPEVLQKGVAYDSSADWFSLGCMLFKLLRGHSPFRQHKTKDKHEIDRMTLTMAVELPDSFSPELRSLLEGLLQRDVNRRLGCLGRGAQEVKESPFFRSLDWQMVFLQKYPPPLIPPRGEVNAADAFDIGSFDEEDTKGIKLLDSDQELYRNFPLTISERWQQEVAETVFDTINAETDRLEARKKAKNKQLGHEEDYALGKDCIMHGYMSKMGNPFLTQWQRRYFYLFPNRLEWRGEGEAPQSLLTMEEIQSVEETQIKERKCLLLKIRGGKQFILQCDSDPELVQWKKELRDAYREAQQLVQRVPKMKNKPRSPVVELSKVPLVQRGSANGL

[9] = biological target: Beta-2 adrenergic receptor (Homo sapiens) (UniProt P07550); assay: agonist-induced loss of surface beta2AR – cell-based, FAP fluorogen, flow cytometry, validation set, pilot screen (AID 504459;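 active = percent response above 42, roughly 3 SD of non-fluorescent test compounds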;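 also: agonist-driven loss of surface beta2AR via internalization measured by FAP dye flow cytometry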); conditions: Am2.2-beta2AR cells, at 10 µM, stronger effect = higher value
Sequence of Beta-2 adrenergic receptor (Homo sapiens) (P07550 whole entry, looked up): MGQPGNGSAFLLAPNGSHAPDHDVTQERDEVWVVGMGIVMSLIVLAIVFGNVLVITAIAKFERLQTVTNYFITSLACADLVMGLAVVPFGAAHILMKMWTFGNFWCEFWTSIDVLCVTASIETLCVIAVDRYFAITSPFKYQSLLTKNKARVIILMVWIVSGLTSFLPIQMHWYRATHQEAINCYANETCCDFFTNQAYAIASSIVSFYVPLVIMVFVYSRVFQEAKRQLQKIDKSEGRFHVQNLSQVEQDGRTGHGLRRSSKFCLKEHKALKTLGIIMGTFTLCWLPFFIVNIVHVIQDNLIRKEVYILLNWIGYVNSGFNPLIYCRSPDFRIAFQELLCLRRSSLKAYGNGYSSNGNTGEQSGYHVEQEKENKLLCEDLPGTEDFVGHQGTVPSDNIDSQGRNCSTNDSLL

[10] = biological target: AP-2 complex subunit beta (Homo sapiens) (UniProt P63010); assay: beta-arrestin/AP2 interaction blockers – biochemical, validation set, GST-AP2 beads, flow cytometry, pilot screen (AID 504541;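 active = inhibition above 54%, about 3 SD of non-fluorescent compounds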;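 also: AP2 carries R879A mutation and is captured from E. coli lysate; bead-bound FITC arrestin peptide fluorescence measuring arrestin peptide binding to AP2; 0% = DMSO wells and 100% = excess unlabeled arrestin peptide control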); conditions: FITC arrestin peptide, at 10 µM, stronger effect = higher value, AP2 beta2 appendage fragment, R879A mutant
Sequence of AP-2 complex subunit beta (Homo sapiens) (P63010 whole entry, looked up, the tested form may be a part, one chain of several): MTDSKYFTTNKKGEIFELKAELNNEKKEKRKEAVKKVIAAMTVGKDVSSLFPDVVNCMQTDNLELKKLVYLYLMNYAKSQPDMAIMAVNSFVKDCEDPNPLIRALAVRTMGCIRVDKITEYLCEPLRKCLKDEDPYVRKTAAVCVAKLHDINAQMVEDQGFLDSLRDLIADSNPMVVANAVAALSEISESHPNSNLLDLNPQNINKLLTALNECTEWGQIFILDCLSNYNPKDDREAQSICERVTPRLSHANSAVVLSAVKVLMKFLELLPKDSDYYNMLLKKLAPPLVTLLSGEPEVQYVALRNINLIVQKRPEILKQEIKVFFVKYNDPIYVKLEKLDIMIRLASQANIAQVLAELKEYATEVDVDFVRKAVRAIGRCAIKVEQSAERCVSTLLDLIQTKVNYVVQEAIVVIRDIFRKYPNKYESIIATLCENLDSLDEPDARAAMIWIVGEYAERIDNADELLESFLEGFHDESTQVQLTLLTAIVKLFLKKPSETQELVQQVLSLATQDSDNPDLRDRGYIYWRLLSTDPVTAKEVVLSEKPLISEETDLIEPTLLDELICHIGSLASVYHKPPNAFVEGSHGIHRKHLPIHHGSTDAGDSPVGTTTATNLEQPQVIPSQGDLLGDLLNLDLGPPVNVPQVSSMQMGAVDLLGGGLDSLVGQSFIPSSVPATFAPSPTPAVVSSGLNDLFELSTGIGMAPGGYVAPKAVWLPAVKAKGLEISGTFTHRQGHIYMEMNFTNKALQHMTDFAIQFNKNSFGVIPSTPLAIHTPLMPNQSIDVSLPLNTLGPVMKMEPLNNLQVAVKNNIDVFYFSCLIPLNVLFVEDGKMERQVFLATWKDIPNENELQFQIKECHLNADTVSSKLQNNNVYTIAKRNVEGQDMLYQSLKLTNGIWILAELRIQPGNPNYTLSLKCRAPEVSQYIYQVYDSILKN

[11] = cytosolic pH regulators acting via V-ATPase – S. cerevisiae, pHLuorin, HTS validation (AID 504600; in the data active = response above about 15%;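 also: plate controls were DMSO for no effect and reference compound for full effect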); conditions: V-ATPase proton transport, at 10 µM, stronger effect = higher value
[12] = test system: anti-desmoglein-3 scFv antibody binding to human DSG3; assay: blockers of pathogenic pemphigus antibody–desmoglein-3 binding – biochemical, validation compound set, bead-based, flow cytometry, pilot screen (AID 588368); conditions: Protein G beads, DSG3-Fc, scFv-GFP binding, at 10 µM, stronger effect = lower value;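 also: signal is the median channel fluorescence of bead-bound GFP antibody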
[13] = Nile Red efflux blockade in pump-expressing yeast – validation compound set, multiplex, phenotypic, pilot screen (AID 588506;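 active = efflux inhibition above 0.42, the validation set average plus 4 SD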;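 also: Nile Red retained in cells so higher fluorescence means more efflux inhibition; 0 = negative control wells and 1 = enniatin B 25 µM full block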); conditions: S. cerevisiae pump-expressing triplex, Nile Red efflux flow cytometry; at 10 µM; stronger effect = higher value; the pumps come from Candida albicans
[14] = biological target: ATP-binding cassette sub-family B member 6 (Homo sapiens) (UniProt Q9NP58); assay: blockers of ABCB6-driven porphyrin uptake – K562-ABCB6 cells, flow cytometry, validation set, pilot screen (AID 588550;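 active = inhibition above the screen-wide mean plus 3 SD, about 51%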;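 also: 0% = DMSO wells and 100% = benzethonium chloride 70 µM positive control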); conditions: K562-ABCB6 porphyrin accumulation, 1 h, at 10 µM, stronger effect = higher value
Sequence of ATP-binding cassette sub-family B member 6 (Homo sapiens) (Q9NP58 whole entry, looked up): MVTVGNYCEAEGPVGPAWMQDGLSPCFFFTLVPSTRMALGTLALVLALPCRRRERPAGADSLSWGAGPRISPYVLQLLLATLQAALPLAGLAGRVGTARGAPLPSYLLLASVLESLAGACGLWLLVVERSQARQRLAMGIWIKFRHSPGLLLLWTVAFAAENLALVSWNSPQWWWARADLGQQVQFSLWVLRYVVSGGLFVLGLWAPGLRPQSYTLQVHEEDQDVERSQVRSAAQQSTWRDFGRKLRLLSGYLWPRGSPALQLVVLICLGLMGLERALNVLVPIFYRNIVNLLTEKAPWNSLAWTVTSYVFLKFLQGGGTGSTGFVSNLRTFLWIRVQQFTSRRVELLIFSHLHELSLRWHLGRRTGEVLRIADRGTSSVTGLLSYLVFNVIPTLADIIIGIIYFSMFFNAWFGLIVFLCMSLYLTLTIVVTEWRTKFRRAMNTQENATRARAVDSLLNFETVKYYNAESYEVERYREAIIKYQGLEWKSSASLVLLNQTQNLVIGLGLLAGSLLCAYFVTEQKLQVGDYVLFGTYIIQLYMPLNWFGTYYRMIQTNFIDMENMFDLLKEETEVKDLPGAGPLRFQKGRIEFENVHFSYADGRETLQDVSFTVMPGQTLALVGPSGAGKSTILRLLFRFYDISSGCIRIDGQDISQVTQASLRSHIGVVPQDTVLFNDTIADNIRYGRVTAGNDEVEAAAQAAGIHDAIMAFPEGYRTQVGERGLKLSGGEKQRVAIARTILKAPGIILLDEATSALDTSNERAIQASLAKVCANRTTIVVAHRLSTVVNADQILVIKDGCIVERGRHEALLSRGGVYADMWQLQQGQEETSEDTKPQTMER

[15] = AML differentiation inducers, ER-HoxA9 marrow cells – cell-based, GFP/MAC1 double positive, flow cytometry, validation set, primary screen (AID 588685;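 active = differentiation response of at least 50%, scaled between solvent and reference control, from cells with both markers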;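 also: compound exposure lasts four days before antibody staining and flow analysis; 0% = DMSO wells and 100% = 5 µM fulvestrant positive control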); conditions: stronger effect = higher value, normalized: vehicle 0, fulvestrant 100
[16] = yeast AGP1-GFP level changes, GLN3 branch – cell-based, multiplex flow cytometry, S. cerevisiae, primary screen (AID 1887;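 active = GFP signal above the screen-wide mean plus 3 SD, that is over about 124.5% of the solvent control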;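 also: AGP1-GFP fusion strain of S. cerevisiae within a five-strain barcoded multiplex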); conditions: 3 h, at 10 µM, stronger effect = higher value
[17] = hit retest on RPL19A-GFP reporter strain – cell-based, S. cerevisiae, flow cytometry, cherry picks, mother/daughter gates, confirmation (AID 2270;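 active = GFP response below 50% of the DMSO control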); conditions: 3 h, at 10 µM, stronger effect = lower value, 100 = same GFP as DMSO wells
[18] = yeast TOR pathway reporter LAP4-GFP change – cell-based, cherry picks, flow cytometry, mother/daughter gates, confirmation (AID 2271;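 active = GFP response above 150% of the DMSO control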;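 also: ratio of sample to DMSO plate mean so 100% equals DMSO level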); conditions: S. cerevisiae LAP4-GFP strain, 3 h, at 10 µM, stronger effect = higher value, 100 means same as DMSO control
[19] = TOR pathway reporter MEP2-GFP, retest of hits – S. cerevisiae, flow cytometry GFP, cherry picks, confirmation (AID 2272;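 active = GFP response above 150% of the DMSO control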;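 also: ratio of well signal to plate DMSO mean so 100% equals DMSO level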); conditions: S. cerevisiae MEP2-GFP strain, 3 h, at 10 µM, stronger effect = higher value
[20] = TOR pathway CIT2 reporter hit retest – S. cerevisiae, GFP fusion, cherry picks, mother/daughter gates, confirmation (AID 2274;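 active = GFP response above 150% of the DMSO level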); conditions: S. cerevisiae CIT2-GFP strain, flow cytometry, 3 h, at 10 µM, stronger effect = higher value
[21] = measured here: daughter cell gate
[22] = measured here: mother cell gate

COc1ccc(C(=O)Nc2ccccc2C(=O)NCCCn2ccnc2)cc1
59.2%: double positive events [5]
inactive: percent of DMSO control GFP [1] 91.3% | GFP response vs DMSO [2] 115% | percent response of DMSO control [3] 93.9% | GFP response vs DMSO [4] 75.4% | vesicle binding response [5] 82.8% | inhibition [6] 1.61% | superoxide response (% of plate) [7] 101% | aptamer binding inhibition [8] 5% | response [9] -7.51% | inhibition [10] 7.74% | response [11] -1.7% | binding (% of control) [12] 104% | efflux inhibition (fraction of control) [13] 0.23 | inhibition [14] 12% | differentiation response [15] -4.91%

C[N+](C)(C)CCOP(=O)(O)OP(=O)([O-])OC[C@H]1O[C@@H](n2ccc(N)nc2=O)[C@H](O)[C@@H]1O
68.8%: double positive events [5]
inactive: percent of DMSO control GFP [1] 101% | GFP response vs DMSO [2] 113% | percent response of DMSO control [3] 112% | GFP response vs DMSO [4] 82% | GFP response, % of DMSO [16] 102% | inhibition [6] -12.9% | superoxide response (% of plate) [7] 89.1% | aptamer binding inhibition [8] 2% | response [9] 3.17% | inhibition [10] -4.05% | response [11] -1.87% | binding (% of control) [12] 101% | efflux inhibition (fraction of control) [13] -0.17 | inhibition [14] 10% | differentiation response [15] -7.37%

Cc1cccc(C)c1NS(=O)(=O)c1ccc(NC(=O)c2ccc(Cl)c([N+](=O)[O-])c2)cc1
62.8%: double positive events [5]
inactive: percent of DMSO control GFP [1] 97.7% | GFP response vs DMSO [2] 110% | percent response of DMSO control [3] 116% | GFP response vs DMSO [4] 72.6% | vesicle binding response [5] 163% | inhibition [6] 9.37% | superoxide response (% of plate) [7] 103% | aptamer binding inhibition [8] 0% | response [9] -4.38% | inhibition [10] 4.81% | response [11] 13% | binding (% of control) [12] 100% | efflux inhibition (fraction of control) [13] -0.2 | inhibition [14] 9% | differentiation response [15] 13.1%

CCCNC(=O)NS(=O)(=O)c1ccc(Cl)cc1
inactive: percent of DMSO control GFP [1] 98.2% | GFP response vs DMSO [2] 104% | percent response of DMSO control [3] 97.1% | GFP response vs DMSO [4] 101% | GFP response, % of DMSO [16] 103% | inhibition [6] 1.12% | superoxide response (% of plate) [7] 99.1% | aptamer binding inhibition [8] 2% | response [9] -4.85% | inhibition [10] 11.1% | response [11] -3.28% | binding (% of control) [12] 102% | efflux inhibition (fraction of control) [13] -0.02 | inhibition [14] 2% | differentiation response [15] 8.02%
48%: double positive events [5]

CCCCC/C=C\C[C@H](O)/C=C/c1cccc(C[C@H](O)CCCCO)n1
52.3%: double positive events [5]
active: vesicle binding response [5] 41.1%
inactive: percent of DMSO control GFP [1] 97.9% | GFP response vs DMSO [2] 111% | percent response of DMSO control [3] 111% | GFP response vs DMSO [4] 75.9% | inhibition [6] -3.24% | superoxide response (% of plate) [7] 116% | aptamer binding inhibition [8] 1% | response [9] -7.36% | inhibition [10] -4.61% | response [11] 1.37% | binding (% of control) [12] 103% | efflux inhibition (fraction of control) [13] 0.16 | inhibition [14] 10% | differentiation response [15] -2.46%

COc1cccc(N2C(=O)[C@H]3C(C(=O)c4cnccn4)=NN[C@H]3C2=O)c1
inactive: percent of DMSO control GFP [1] 93.5% | GFP response vs DMSO [2] 123% | percent response of DMSO control [3] 111% | GFP response vs DMSO [4] 79.8% | vesicle binding response [5] 191% | inhibition [6] 14.2% | superoxide response (% of plate) [7] 106% | aptamer binding inhibition [8] 2% | response [9] -6.07% | inhibition [10] -1.17% | response [11] -1.86% | binding (% of control) [12] 98.9% | efflux inhibition (fraction of control) [13] -0.13 | inhibition [14] 8% | differentiation response [15] -4.91%
63.5%: double positive events [5]

COc1ccc(NC(=O)C2CSC3c4ccccc4C(=O)N23)cc1 (stereo not drawn)
77.8%: double positive events [5]
inactive: percent of DMSO control GFP [1] 101% | GFP response vs DMSO [2] 104% | percent response of DMSO control [3] 96.5% | GFP response vs DMSO [4] 105% | GFP response, % of DMSO [16] 98.8% | inhibition [6] 0.25% | superoxide response (% of plate) [7] 99.1% | aptamer binding inhibition [8] 0% | response [9] 7.07% | inhibition [10] -0.6% | response [11] 4.39% | binding (% of control) [12] 98.7% | efflux inhibition (fraction of control) [13] -0.1 | inhibition [14] -2% | differentiation response [15] -0.18%

C[C@]12CCC(=O)C=C1CC[C@@H]1[C@@H]2C(=O)C[C@@]2(C)[C@H]1CC[C@]2(O)C(=O)CO
100%: GFP response, % of DMSO [20, 21]
98.1%: GFP response vs DMSO [17, 22]
99.3%: GFP response relative to DMSO ([18]; measured here: daughter cell gate response)
inactive: percent of DMSO control GFP [1] 89.8% | GFP response vs DMSO [2] 125% | percent response of DMSO control [3] 108% | GFP response vs DMSO [4] 88% | GFP response vs DMSO [17] 97% | GFP response relative to DMSO [18] 96.5% | GFP response vs DMSO [19] 102% | GFP response, % of DMSO [20] 99.3% | vesicle binding response [5] 136% | inhibition [6] 14.2% | superoxide response (% of plate) [7] 94.9% | aptamer binding inhibition [8] 4% | response [9] -5.55% | inhibition [10] -9.52% | response [11] 1.03% | binding (% of control) [12] 101% | efflux inhibition (fraction of control) [13] 0.3 | inhibition [14] 14% | differentiation response [15] 14.7%
94.6%: GFP response relative to DMSO ([18]; measured here: mother cell gate response)
99.1%: GFP response, % of DMSO [20, 22]
61.9%: double positive events [5]
97.3%: GFP response vs DMSO [17, 21]

OC[C@@H](O)[C@@H](O[C@H]1O[C@H](CO)[C@@H](O)[C@H](O)[C@H]1O)[C@H](O)[C@@H](O)CO
inactive: percent of DMSO control GFP [1] 102% | GFP response vs DMSO [2] 103% | percent response of DMSO control [3] 88.4% | GFP response vs DMSO [4] 92% | GFP response, % of DMSO [16] 95% | vesicle binding response [5] 208% | aptamer binding inhibition [8] 0% | response [9] -1.29% | inhibition [10] 13.8% | response [11] -1.56% | binding (% of control) [12] 102% | inhibition [14] -1% | differentiation response [15] 20.8%
active: efflux inhibition (fraction of control) [13] 0.8
65%: double positive events [5]
